Records with an inconclusive call do not appear. Calls of active or inactive are those of the source. Unless noted, the call rests on the fitted dose curve; in most records, active means well fitted curve in the direction sought with a large enough effect; inconclusive means small, poorly fitted or top-dose-only effect, or another doubt; inactive means no such curve, though single readings can be large; an effect the other way counts as inactive or inconclusive.
How the values were obtained:
[1] = P-glycoprotein substrates identified in KB-8-5-11 adenocarcinoma cell line, qHTS therapeutic library screen (AID 1346987); further: nearly all actives have a fitted effect of over 65% in size
How it was run: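 P-gp-mediated resistance screen: KB-8-5-11 cells treated 72 h with compounds in dose-response. CellTiter-Glo viability.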

[2] = biological target: Atrial natriuretic peptide receptor 1 (Homo sapiens) (UniProt P16066); assay: Natriuretic polypeptide receptor (hNpr1) antagonism - Pilot screen (AID 1347049; calls by dose curve;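 further: agonist-evoked cGMP luminescence read 20 min after hNppA addition; series mostly up to about 58 µM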)
Sequence of Atrial natriuretic peptide receptor 1 (Homo sapiens) (P16066 whole entry, looked up): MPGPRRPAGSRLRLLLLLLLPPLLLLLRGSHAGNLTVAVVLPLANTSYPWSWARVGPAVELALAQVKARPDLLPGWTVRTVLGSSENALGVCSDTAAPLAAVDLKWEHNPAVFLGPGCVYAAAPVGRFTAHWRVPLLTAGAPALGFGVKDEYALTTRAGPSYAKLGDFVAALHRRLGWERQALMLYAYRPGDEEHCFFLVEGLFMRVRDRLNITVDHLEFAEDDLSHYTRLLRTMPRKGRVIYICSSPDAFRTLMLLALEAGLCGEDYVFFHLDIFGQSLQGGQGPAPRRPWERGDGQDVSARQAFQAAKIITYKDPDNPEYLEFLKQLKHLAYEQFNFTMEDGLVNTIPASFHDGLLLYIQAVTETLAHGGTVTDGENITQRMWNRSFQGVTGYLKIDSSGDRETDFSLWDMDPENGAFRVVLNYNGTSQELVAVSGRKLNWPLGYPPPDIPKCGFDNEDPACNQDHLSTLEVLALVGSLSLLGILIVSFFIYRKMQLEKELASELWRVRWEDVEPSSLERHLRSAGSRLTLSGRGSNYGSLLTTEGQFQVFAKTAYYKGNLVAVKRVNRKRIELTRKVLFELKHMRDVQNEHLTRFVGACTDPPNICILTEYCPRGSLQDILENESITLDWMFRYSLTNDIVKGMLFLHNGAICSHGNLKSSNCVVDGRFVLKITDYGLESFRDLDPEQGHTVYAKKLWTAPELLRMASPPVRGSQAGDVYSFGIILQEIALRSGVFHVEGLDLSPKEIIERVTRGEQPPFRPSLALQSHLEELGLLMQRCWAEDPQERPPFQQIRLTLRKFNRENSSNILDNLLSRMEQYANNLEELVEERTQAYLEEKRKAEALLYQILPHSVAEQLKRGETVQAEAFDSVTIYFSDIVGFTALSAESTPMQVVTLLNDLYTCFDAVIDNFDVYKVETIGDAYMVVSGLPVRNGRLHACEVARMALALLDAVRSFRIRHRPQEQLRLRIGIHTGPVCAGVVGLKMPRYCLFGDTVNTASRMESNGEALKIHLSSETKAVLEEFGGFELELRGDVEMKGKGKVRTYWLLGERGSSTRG
How it was run: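 Readout is cGMP-driven firefly luciferase luminescence in HEK293 cells carrying hNpr1 and a PDE5-domain GloSensor, read before and 20 min after 0.1 nM hNppA stimulation. Cells had 2% substrate reagent for 2 h and test compound for 30 min.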

[3] = biological target: Atrial natriuretic peptide receptor 2 (Homo sapiens) (UniProt P20594); assay: Natriuretic polypeptide receptor (hNpr2) antagonism - Pilot subtype selectivity assay (AID 1347050; calls by dose curve)
Sequence of Atrial natriuretic peptide receptor 2 (Homo sapiens) (P20594 whole entry, looked up): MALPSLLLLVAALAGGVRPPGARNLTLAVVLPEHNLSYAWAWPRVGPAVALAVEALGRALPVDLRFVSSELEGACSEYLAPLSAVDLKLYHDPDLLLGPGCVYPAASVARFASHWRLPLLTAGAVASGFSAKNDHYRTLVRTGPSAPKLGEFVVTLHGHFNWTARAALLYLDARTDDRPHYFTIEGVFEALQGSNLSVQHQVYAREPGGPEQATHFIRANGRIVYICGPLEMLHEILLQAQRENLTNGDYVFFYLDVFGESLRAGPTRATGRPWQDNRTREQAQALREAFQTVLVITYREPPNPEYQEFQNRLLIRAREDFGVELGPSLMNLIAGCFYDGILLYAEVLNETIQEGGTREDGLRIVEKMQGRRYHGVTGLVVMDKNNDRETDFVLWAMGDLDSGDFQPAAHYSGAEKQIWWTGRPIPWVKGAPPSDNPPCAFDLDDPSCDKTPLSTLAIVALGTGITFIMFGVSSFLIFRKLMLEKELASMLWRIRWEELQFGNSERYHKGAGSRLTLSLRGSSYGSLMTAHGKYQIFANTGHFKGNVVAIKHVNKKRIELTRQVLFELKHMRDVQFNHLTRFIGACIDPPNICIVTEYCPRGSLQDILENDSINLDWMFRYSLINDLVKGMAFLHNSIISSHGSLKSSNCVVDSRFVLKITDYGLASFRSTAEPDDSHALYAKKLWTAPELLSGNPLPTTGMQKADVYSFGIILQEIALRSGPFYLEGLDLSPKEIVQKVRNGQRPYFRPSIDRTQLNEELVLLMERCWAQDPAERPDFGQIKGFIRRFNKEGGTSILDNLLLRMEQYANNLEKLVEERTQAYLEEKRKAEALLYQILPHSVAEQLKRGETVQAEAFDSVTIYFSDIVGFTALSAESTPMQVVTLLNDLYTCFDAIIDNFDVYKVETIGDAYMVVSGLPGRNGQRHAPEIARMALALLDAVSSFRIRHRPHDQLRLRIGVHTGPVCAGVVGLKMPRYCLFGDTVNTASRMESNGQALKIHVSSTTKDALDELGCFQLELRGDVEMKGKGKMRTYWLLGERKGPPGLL
How it was run: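 Pilot selectivity screen against hNpr2: HEK293 cGMP-sensor cells are treated with LOPAC1280 compounds, then with hNppC peptide at 1 nM final. The cGMP-driven luminescence change over 20 min at room temperature is the read-out.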

[4] = NS1 protein of Zika virus - qHTS assay to identify small molecule inhibitors in human HEK 293 cells (AID 1347053); further: series mostly up to about 46 µM; nearly all actives have a fitted effect of over 55% in size
How it was run: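 HEK 293 cells pretreated with compound for 1 h, then infected with ZIKV MR766 (MOI 0.5) for 24 h at 37 C. NS1 detected by TR-FRET with two anti-NS1 antibodies; normalized to uninfected (0%) and infected (100%) wells.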

[5] = biological target: T1, Tyrosine-protein phosphatase non-receptor type substrate 1 (Homo sapiens) + Leukocyte surface antigen CD47 (Homo sapiens) (UniProt P78324+Q08722); assay: CD47-SIRPalpha protein protein interaction - HTRF assay qHTS validation (AID 1347058; active means well fitted curve in the direction sought with a large enough effect in the signal ratio, not every such curve was filed as active; the % refers to the signal ratio;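 further: recombinant soluble extracellular CD47 with His tag and biotinylated SIRPalpha domains; series mostly up to about 38 µM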)
T1 sequence (P78324 whole entry, looked up, the tested form may be a part): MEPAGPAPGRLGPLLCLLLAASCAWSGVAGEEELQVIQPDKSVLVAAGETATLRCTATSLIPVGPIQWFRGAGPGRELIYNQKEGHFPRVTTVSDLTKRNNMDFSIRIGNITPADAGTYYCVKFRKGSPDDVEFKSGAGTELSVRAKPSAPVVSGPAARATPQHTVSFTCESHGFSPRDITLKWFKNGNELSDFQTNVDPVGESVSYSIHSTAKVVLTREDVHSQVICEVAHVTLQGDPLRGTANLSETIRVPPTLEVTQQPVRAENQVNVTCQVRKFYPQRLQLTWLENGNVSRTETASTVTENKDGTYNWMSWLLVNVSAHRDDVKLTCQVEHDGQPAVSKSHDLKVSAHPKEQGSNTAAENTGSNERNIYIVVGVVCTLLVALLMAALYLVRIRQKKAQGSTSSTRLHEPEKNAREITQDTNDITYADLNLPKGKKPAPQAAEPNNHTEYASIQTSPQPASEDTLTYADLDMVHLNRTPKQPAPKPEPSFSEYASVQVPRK
T1 sequence (Q08722 whole entry, looked up, the tested form may be a part): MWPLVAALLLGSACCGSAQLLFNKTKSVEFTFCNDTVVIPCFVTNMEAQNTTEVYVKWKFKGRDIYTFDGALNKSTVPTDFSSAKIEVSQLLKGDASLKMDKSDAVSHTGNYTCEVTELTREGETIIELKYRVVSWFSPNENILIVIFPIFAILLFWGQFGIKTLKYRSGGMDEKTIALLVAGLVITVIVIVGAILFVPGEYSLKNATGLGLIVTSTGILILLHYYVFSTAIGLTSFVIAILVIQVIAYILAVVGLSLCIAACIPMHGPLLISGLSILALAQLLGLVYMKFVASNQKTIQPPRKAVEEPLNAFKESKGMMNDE
How it was run: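 TR-FRET read (Ch1/Ch2 ratio) of soluble extracellular CD47 and Avi-biotinylated SIRPalpha domains in PBS pH 7.4 with 0.05% IGEPAL; 7-point compound titration. Sequential 30 min room-temperature steps; non-biotinylated SIRPalpha as control inhibitor.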

[6] = biological target: T1, Tyrosine-protein phosphatase non-receptor type substrate 1 (Homo sapiens) + Leukocyte surface antigen CD47 (Homo sapiens); assay: CD47-SIRPalpha protein protein interaction - Alpha assay qHTS validation (AID 1347059);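 further: bead proximity luminescence from CD47 binding SIRPalpha after compound preincubation with SIRPalpha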
How it was run: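 Binding is measured by AlphaScreen proximity: Ni-NTA acceptor beads capture His-CD47, streptavidin donor beads capture biotin-SIRPalpha. Each of three additions (SIRPalpha with compound, CD47, beads) incubates 30 min at room temperature protected from light.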

[7] = biological target: Parathyroid hormone/parathyroid hormone-related peptide receptor (Homo sapiens) (UniProt Q03431); assay: qHTS for PTHR1 Agonists: Optimization Screen against the NCGC LOPAC library (AID 1347079);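 further: GloSensor cAMP luminescence in HEK-293 GP2 cells expressing human PTHR1 with IBMX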
Sequence of Parathyroid hormone/parathyroid hormone-related peptide receptor (Homo sapiens) (Q03431 whole entry, looked up): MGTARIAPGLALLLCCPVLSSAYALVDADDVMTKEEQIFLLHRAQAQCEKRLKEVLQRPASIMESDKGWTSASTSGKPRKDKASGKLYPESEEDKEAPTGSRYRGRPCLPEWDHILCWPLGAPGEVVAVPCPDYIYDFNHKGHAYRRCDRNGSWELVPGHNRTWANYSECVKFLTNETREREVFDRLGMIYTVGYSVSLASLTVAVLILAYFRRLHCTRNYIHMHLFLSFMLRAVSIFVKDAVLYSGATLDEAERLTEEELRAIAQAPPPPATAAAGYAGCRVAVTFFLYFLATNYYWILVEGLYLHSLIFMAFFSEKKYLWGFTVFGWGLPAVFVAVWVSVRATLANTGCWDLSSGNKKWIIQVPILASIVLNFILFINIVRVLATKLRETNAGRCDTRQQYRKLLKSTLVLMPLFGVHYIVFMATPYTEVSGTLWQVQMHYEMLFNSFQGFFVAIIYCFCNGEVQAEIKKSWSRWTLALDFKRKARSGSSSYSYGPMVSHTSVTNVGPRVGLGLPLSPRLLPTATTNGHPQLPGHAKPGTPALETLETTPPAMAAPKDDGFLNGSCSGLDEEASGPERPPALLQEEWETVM
How it was run: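 Compounds were tested across a qHTS titration. PTHR1-expressing GP2 cells report cAMP rises via GloSensor luminescence after 1 hr compound exposure at 37C with IBMX present.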

[8] = qHTS for Inhibitors of the Functional Ribonucleoprotein Complex (vRNP) of Lassa (LASV) Arenavirus: LASV Primary Screen - GLuc reporter signal (AID 1347082; calls by dose curve; tested in HEK293 reporter line; further: series mostly up to about 57 µM; nearly all actives have a fitted effect of over 60% in size)
[9] = qHTS for Inhibitors of the Functional Ribonucleoprotein Complex (vRNP) of Lassa (LASV) Arenavirus: Viability assay - alamar blue signal for LASV Primary Screen (AID 1347083; calls by dose curve; tested in HEK293 reporter line; further: series mostly up to about 57 µM; nearly all actives have a fitted effect of over 80% in size)
[10] = qHTS for Inhibitors of the Functional Ribonucleoprotein Complex (vRNP) of Lymphocytic Choriomeningitis Arenaviruses (LCMV): Viability assay - alamar blue signal for LCMV Primary Screen (AID 1347085; calls by dose curve; tested in HEK293 reporter line; further: series mostly up to about 57 µM; nearly all actives have a fitted effect of over 80% in size)
[11] = biological target: Nucleoprotein (Lymphocytic choriomeningitis virus (strain Armstrong)) (UniProt P09992); assay: qHTS for Inhibitors of the Functional Ribonucleoprotein Complex (vRNP) of Lymphocytic Choriomeningitis Arenaviruses (LCMV): LCMV Primary Screen - GLuc reporter signal (AID 1347086; calls by dose curve; further: series mostly up to about 57 µM; nearly all actives have a fitted effect of over 70% in size)
Sequence of Nucleoprotein (Lymphocytic choriomeningitis virus (strain Armstrong)) (P09992 whole entry, looked up): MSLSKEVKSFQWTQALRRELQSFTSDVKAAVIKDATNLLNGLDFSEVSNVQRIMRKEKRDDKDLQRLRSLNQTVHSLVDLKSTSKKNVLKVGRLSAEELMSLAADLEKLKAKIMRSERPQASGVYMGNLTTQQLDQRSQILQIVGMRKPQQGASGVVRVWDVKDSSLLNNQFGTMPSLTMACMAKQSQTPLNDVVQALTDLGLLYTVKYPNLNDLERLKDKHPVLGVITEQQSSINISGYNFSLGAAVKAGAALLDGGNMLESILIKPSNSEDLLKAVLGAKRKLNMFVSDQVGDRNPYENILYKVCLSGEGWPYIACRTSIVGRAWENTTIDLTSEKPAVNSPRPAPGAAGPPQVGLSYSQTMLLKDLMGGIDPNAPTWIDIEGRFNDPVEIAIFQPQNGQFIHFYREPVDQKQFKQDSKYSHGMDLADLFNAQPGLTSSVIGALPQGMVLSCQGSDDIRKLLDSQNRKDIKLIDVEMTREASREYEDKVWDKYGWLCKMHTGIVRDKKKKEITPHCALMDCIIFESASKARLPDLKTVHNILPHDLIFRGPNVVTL

[12] = qHTS of pediatric cancer cell lines to identify multiple opportunities for drug repurposing: Primary screen for TC32 cells (AID 1347089); further: nearly all actives have a fitted effect of over 60% in size
How it was run: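 Measured quantity: luminescence from CellTiter-Glo, reflecting metabolically active TC32 cells following 48 h of compound. Curves came straight from multi-point titrations, with 8 or 11 points in primary and 11 in confirmatory screening.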

[13] = qHTS of pediatric cancer cell lines to identify multiple opportunities for drug repurposing: Primary screen for DAOY cells (AID 1347090); further: series mostly up to about 46 µM; nearly all actives have a fitted effect of over 55% in size
How it was run: (§1)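 Cell viability, CellTiter-Glo luminescence; 500-1,000 cells/well, 8- or 11-point titration, 48 h compound exposure at 37 degrees C, 5% CO2. Controls: DMSO neutral, bortezomib 2.3 µM final as positive.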

[14] = qHTS of pediatric cancer cell lines to identify multiple opportunities for drug repurposing: Primary screen for SJ-GBM2 cells (AID 1347091)
How it was run: as §1

[15] = qHTS of pediatric cancer cell lines to identify multiple opportunities for drug repurposing: Primary screen for A673 cells (AID 1347092); further: nearly all actives have a fitted effect of over 45% in size
How it was run: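 Cells are plated, rested 5 h, dosed by pintool, incubated 48 h, then lysed with CellTiter-Glo and read by luminescence. DMSO is the neutral control; bortezomib at 2.3 uM final is the positive control.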

[16] = qHTS of pediatric cancer cell lines to identify multiple opportunities for drug repurposing: Primary screen for SK-N-MC cells (AID 1347093); further: series mostly up to about 46 µM
How it was run: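 Metabolically active cells were quantified by ATP-dependent luminescence (CellTiter-Glo, 15 min at room temperature) following 48 h treatment. Cells had been plated at 500-1,000 per well and settled for 5 h beforehand.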

[17] = qHTS of pediatric cancer cell lines to identify multiple opportunities for drug repurposing: Primary screen for BT-37 cells (AID 1347094); further: series mostly up to about 57 µM
How it was run: (§2)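 Luminescence from CellTiter-Glo served as readout of metabolically active cells after 48 h compound exposure. Titrations: MIPE 11-point, from 0.78 nM; NPC 8-point, from 0.59 nM (final). Concentration-response curves came straight from the primary screen.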

[18] = qHTS of pediatric cancer cell lines to identify multiple opportunities for drug repurposing: Primary screen for NB-EBc1 cells (AID 1347095)
How it was run: as §2

[19] = qHTS of pediatric cancer cell lines to identify multiple opportunities for drug repurposing: Primary screen for U-2 OS cells (AID 1347096); further: nearly all actives have a fitted effect of over 50% in size
How it was run: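 Cells (500-1,000/well) rested 5 h, then received compounds for 48 h; metabolically active cells were measured by CellTiter-Glo luminescence. Final concentrations spanned up to 46 µM (MIPE, 11-point) or 0.59 nM-46 µM (NPC, 8-point) in primary screens, 11-point in follow-ups.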

[20] = qHTS of pediatric cancer cell lines to identify multiple opportunities for drug repurposing: Primary screen for Saos-2 cells (AID 1347097); further: nearly all actives have a fitted effect of over 40% in size
How it was run: as §2

Measured: Potency

CC(C)c1cccc(C(C)C)c1O
inactive: [1] | [2] | [3] | [4] | [5] | [6] | [7] | [8] | [9] | [10] | [11] | [12] | [13] | [14] | [15] | [16] | [17] | [18] | [19] | [20]

CC(=O)NC1CCSC1=O (centres undefined)
inactive: [1] | [4] | [8] | [9] | [10] | [11] | [12] | [13] | [14] | [15] | [16] | [17] | [18] | [19]

CCCCCN(C)CCC(O)(P(=O)(O)O)P(=O)(O)O
inactive: [1] | [4] | [5] | [6] | [8] | [9] | [10] | [11]

O=P1(N(CCCl)CCCl)NCCCO1 (centres undefined)
inactive: [1] | [2] | [3] | [4] | [5] | [6] | [7] | [8] | [9] | [10] | [11] | [12] | [13] | [14] | [15] | [16] | [17] | [18] | [19] | [20]

COC(=O)[C@@H](N)CCCN/C(N)=N/[N+](=O)[O-]
inactive: [1] | [4] | [8] | [9] | [10] | [11] | [12] | [13] | [14] | [15] | [16] | [17] | [18] | [19] | [20]

C[N+]1(CCF)[C@@H]2CC[C@H]1CC(OC(=O)C(O)(c1ccccc1)c1ccccc1)C2 (some centres undefined)
inactive: [1] | [4] | [8] | [9] | [10] | [11] | [12] | [13] | [14] | [15] | [16] | [17] | [18] | [19] | [20]

Nc1nc(N)nc(NC2CC2)n1
inactive: [1] | [4] | [8] | [9] | [10] | [11] | [12] | [13] | [14] | [15] | [16] | [17] | [18] | [19] | [20]

COc1ccc2c(c1OC)C(=O)O[C@H]2[C@@H]1c2cc3c(cc2CCN1C)OCO3
inactive: [1] | [2] | [3] | [4] | [5] | [6] | [7] | [8] | [9] | [10] | [11] | [12] | [13] | [14] | [15] | [16] | [17] | [18] | [19] | [20]

COc1c2c(cc3c1OCO3)CCN(C)C2
inactive: [1] | [4] | [8] | [9] | [10] | [11] | [12] | [13] | [14] | [15] | [16] | [17] | [18] | [19]

O=C1Nc2ccc(Cl)cc2C(c2ccccc2Cl)=NC1O (centres undefined)
inactive: [1]

Clc1ccc2c(c1)C(c1ccccc1)=NCc1nncn1-2
inactive: [1]

CCC1(c2ccc(N)cc2)CCC(=O)NC1=O (centres undefined)
inactive: [1] | [2] | [3] | [4] | [5] | [6] | [7] | [8] | [9] | [10] | [11] | [12] | [13] | [14] | [15] | [16] | [17] | [18] | [19] | [20]

Nc1ccc([As](=O)(O)O)cc1
inactive: [1] | [4] | [8] | [9] | [10] | [11] | [12] | [13] | [14] | [15] | [16] | [17] | [18] | [19] | [20]

COc1cc(CCN)cc(OC)c1OC
inactive: [1] | [4] | [8] | [9] | [10] | [11] | [12] | [13] | [14] | [15] | [16] | [17] | [18] | [19] | [20]

C[C@H](N)C(=O)c1ccccc1
inactive: [1] | [4] | [8] | [9] | [10] | [11] | [12] | [13] | [14] | [15] | [16] | [17] | [18] | [19] | [20]

COC(=O)C(c1ccccc1)C1CCCCN1 (centres undefined)
inactive: [1]

CN1C(=O)CCS(=O)(=O)C1c1ccc(Cl)cc1 (centres undefined)
inactive: [1] | [2] | [3] | [4] | [5] | [6] | [7] | [8] | [9] | [10] | [11] | [12] | [13] | [14] | [15] | [16] | [17] | [18] | [19] | [20]

C=CCC1([C@H](C)CCC)C(=O)NC(=O)NC1=O
inactive: [1] | [4] | [8] | [9] | [10] | [11] | [12] | [13] | [14] | [15] | [16] | [17] | [18] | [19] | [20]

C#C[C@]1(O)CC[C@H]2[C@@H]3CCC4=CC(=O)CC[C@]4(C)[C@H]3CC[C@@]21C
inactive: [1] | [4] | [8] | [9] | [10] | [11] | [12] | [13] | [14] | [15] | [16] | [17] | [18] | [19] | [20]

CC(C)NC(C)C
inactive: [1] | [4] | [8] | [9] | [10] | [11] | [12] | [13] | [14] | [15] | [16] | [17] | [18] | [19] | [20]
